Experimental data from the supplement of paper PMC13380429.

System: Vero E6 infected with SARS-CoV-2
Assay: inhibition of SARS-CoV-2 cytopathic effect; higher = more antiviral protection, active = above 15
Conditions: 48 h

Measured: inhibition of SARS-CoV-2 cytopathic effect

CC(C)C[C@@H](C(=O)N[C@H](C(=O)OC1CCCC1)c1ccccc1)[C@H](O)C(=O)NO [tosedostat]
inactive: 1 nM 3.34% | 8.33 nM 6.05% | 100 nM -1.49% | 833.33 nM 3.93% | 10000 nM 4.94%

CO[C@@H]1[C@@H](O[C@@H]2O[C@H](C)[C@@H](O[C@H]3C[C@@](C)(O)[C@@H](OC(=O)CC(C)C)[C@H](C)O3)[C@H](N(C)C)[C@H]2O)[C@@H](CC=O)C[C@@H](C)[C@@H](O)/C=C/C=C/C[C@@H](C)OC(=O)C[C@H]1OC(C)=O [josamycin]
inactive: 1 nM 2.65% | 8.33 nM 0.07% | 100 nM -2.91% | 833.33 nM -1.73% | 10000 nM -7.02%

CCc1cccc2c3c([nH]c12)C(CC)(CC(=O)O)OCC3 (stereo not given) [etodolac]
inactive: 1 nM -3.24% | 8.33 nM -2.14% | 100 nM -2.22% | 833.33 nM -1.67% | 10000 nM -0.69%

CN(C)CC/C=C1/c2ccccc2COc2ccccc21 [doxepin]
inactive: 1 nM -0.79% | 8.33 nM 1.36% | 100 nM 1.85% | 833.33 nM -1.94% | 10000 nM -2.1%

O=C(O)CCC/C=C\C[C@@H]1[C@@H](/C=C/[C@@H](O)COc2cccc(Cl)c2)[C@H](O)C[C@@H]1O (racemic) [cloprostenol-(+/-)]
inactive: 1 nM -2.05% | 8.33 nM 0.95% | 100 nM 2.48% | 833.33 nM 5.03% | 10000 nM 0.05%

FC(F)(F)Oc1ccc2nc(-c3ccc(OCCOCCOc4ccc(-c5nc6ccc(OC(F)(F)F)cc6[nH]5)nc4)cn3)[nH]c2c1
inactive: 1 nM -0.41% | 8.33 nM 1.44% | 100 nM 0.99% | 833.33 nM 3.47% | 10000 nM -6.61%

CN(C)CCCn1cc(C2=C(c3c[nH]c4ccccc34)C(=O)NC2=O)c2ccccc21
inactive: 1 nM 2.56% | 8.33 nM 1.35% | 100 nM 1.36% | 833.33 nM 0.57% | 10000 nM 13.2%

CC(=O)N1CCN(C)CC1 [1-acetyl-4-methylpiperazine]
inactive: 1 nM 4.74% | 8.33 nM 3.75% | 100 nM 3.95% | 833.33 nM 4.36% | 10000 nM -0.21%

CCCCC/C=C\C=C\CCCCCCCCC(=O)O [trans-10,cis-12-conjugated-linoleic-acid]
inactive: 1 nM -0.53% | 8.33 nM -2.2% | 100 nM -2.88% | 833.33 nM -2.64% | 10000 nM 7.84%

O=C(NCNC(=O)NC1C(=O)NC(=O)N1CO)NC1C(=O)NC(=O)N1CO (stereo not given) [imidurea]
inactive: 1 nM -0.15% | 8.33 nM 0.45% | 100 nM -1.76% | 833.33 nM -1.38% | 10000 nM 0.38%

COc1ccc(O)cc1 [mequinol]
inactive: 1 nM 2.15% | 8.33 nM -1.51% | 100 nM 2.67% | 833.33 nM 1.18% | 10000 nM 2.53%

CN1C(=O)CC(c2ccccc2)C1=O (stereo not given) [phensuximide]
inactive: 1 nM 2.58% | 8.33 nM 3.13% | 100 nM 2.74% | 833.33 nM 2.55% | 10000 nM -1.46%

O=C(O)c1cnn(-c2nc3cc(OC(F)(F)F)c(Cl)cc3[nH]2)c1
inactive: 1 nM 0.36% | 8.33 nM 1.44% | 100 nM 1.23% | 833.33 nM 1.43% | 10000 nM -0.28%

Cn1c(NCCN(CCO)CCCc2ccc([N+](=O)[O-])cc2)cc(=O)n(C)c1=O [nifekalant]
inactive: 1 nM -1.86% | 8.33 nM 0% | 100 nM -1.76% | 833.33 nM -0.02% | 10000 nM -1.25%

CNC(C)(C)Cc1ccccc1 [mephentermine]
inactive: 1 nM -6.95% | 8.33 nM -4.1% | 100 nM -6.2% | 833.33 nM -3.76% | 10000 nM 2.65%

CN1CCOC(c2ccccc2)c2ccccc2C1 (stereo not given) [nefopam]
inactive: 1 nM 1.99% | 8.33 nM 0.54% | 100 nM 2.72% | 833.33 nM -1.03% | 10000 nM -1.47%

c1ccc(CNCc2ccc(CN3CCCNCCNCCCNCC3)cc2)nc1
inactive: 1 nM 0.27% | 8.33 nM 1.15% | 100 nM 3.41% | 833.33 nM 1.72% | 10000 nM 2.99%

N[C@H](C(=O)O)c1ccc(O)c(C(=O)O)c1 [3-carboxy-4-hydroxyphenylglycine-(S)]
inactive: 1 nM -1.22% | 8.33 nM 0.105% | 100 nM -0.545% | 833.33 nM -1.18% | 10000 nM 0.39%

C[C@H](N)[C@H](O)c1cccc(O)c1 [metaraminol]
inactive: 1 nM 5.57% | 8.33 nM 5.04% | 100 nM 2.34% | 833.33 nM 1.83% | 10000 nM 1.14%

O=C1c2c(O)cccc2Cc2cccc(O)c21 [anthralin]
inactive: 1 nM -1.32% | 8.33 nM -2.05% | 100 nM 0.93% | 833.33 nM -2.71% | 10000 nM -1.19%

CN(C)CCCSC(=N)N [dimaprit]
inactive: 1 nM 0.47% | 8.33 nM 0.92% | 100 nM -0.82% | 833.33 nM -1.15% | 10000 nM 2.17%

Cc1cccc(Nc2cc(Cl)nc(SCC(=O)O)n2)c1C [pirinixic-acid]
inactive: 1 nM -0.9% | 8.33 nM -0.95% | 100 nM -1.99% | 833.33 nM -0.44% | 10000 nM 2.81%

O=C1C(=C(O)/C=C/c2ccc(O)cc2)C(=O)[C@@](O)([C@@H]2O[C@H](CO)[C@@H](O)[C@H](O)[C@H]2O)C(=O)[C@H]1[C@@H]1O[C@H](CO)[C@@H](O)[C@H](O)[C@H]1O
inactive: 1 nM 0.73% | 8.33 nM -1.02% | 100 nM -0.24% | 833.33 nM -0.74% | 10000 nM -2.44%

Nc1nc2c(ncn2COC(CO)CO)c(=O)[nH]1 [ganciclovir]
inactive: 1 nM 0.29% | 8.33 nM 0.09% | 100 nM 2.75% | 833.33 nM -1.42% | 10000 nM -1.71%

O=C(N[C@@H]1Cc2ccccc2N(C[C@@H](O)CO)C1=O)c1cc2cc(Cl)sc2[nH]1
inactive: 1 nM -0.59% | 8.33 nM -0.92% | 100 nM -2.86% | 833.33 nM -2.28% | 10000 nM -3.46%

COc1cc2c(cc1OC)C(=O)C(CC1CCN(Cc3ccccc3)CC1)C2 (stereo not given) [donepezil]
inactive: 1 nM -2.44% | 8.33 nM -3.45% | 100 nM -1.84% | 833.33 nM -1.28% | 10000 nM -8.45%

Nc1ccccc1NC(=O)c1ccc(CNc2nccc(-c3cccnc3)n2)cc1 [mocetinostat]
inactive: 1 nM 0.57% | 8.33 nM -0.45% | 100 nM -0.53% | 833.33 nM 1.7% | 10000 nM -0.45%

CNCCC=C1c2ccccc2C=Cc2ccccc21 [norcyclobenzaprine]
inactive: 1 nM -0.66% | 8.33 nM 3.83% | 100 nM -2.37% | 833.33 nM -0.19% | 10000 nM -7.92%

CCN1CCCC1CNC(=O)c1cc(S(=O)(=O)CC)c(N)cc1OC (stereo not given) [amisulpride]
inactive: 1 nM 2.43% | 8.33 nM -1.75% | 100 nM 0.45% | 833.33 nM -2.32% | 10000 nM -1.76%

Cc1cc2nc3c(=O)[nH]c(=O)nc-3n(C)c2cc1C=O
inactive: 1 nM 0.98% | 8.33 nM -1.25% | 100 nM -1.28% | 833.33 nM 2.07% | 10000 nM 1.18%

Cc1cc(Nc2cc(C)c(C#N)c(N[C@@H](C)CCCC(C)(C)O)n2)n[nH]1
inactive: 1 nM -1.85% | 8.33 nM -0.28% | 100 nM -1.25% | 833.33 nM -6.81% | 10000 nM -8.95%

CC(C)(C)NC(=O)N[C@H](C(=O)N1C[C@H]2[C@@H]([C@H]1C(=O)NC(CC1CCC1)C(=O)C(N)=O)C2(C)C)C(C)(C)C (stereo not given in full) [Boceprevir]
inactive: 1 nM 0.22% | 8.33 nM 1.1% | 100 nM -0.28% | 833.33 nM -1.99% | 10000 nM -0.53%

CC1(C)Oc2ccc(C#N)cc2[C@H](N(Cc2ncc[nH]2)c2ccc(Cl)cc2)[C@H]1O
inactive: 1 nM 0.45% | 8.33 nM -1.34% | 100 nM 1.85% | 833.33 nM 2.7% | 10000 nM -1.77%

O=C(Nc1cnccc1Cl)N1CCN(Cc2ccc3c(c2)OC(F)(F)O3)CC1
inactive: 1 nM 1.58% | 8.33 nM -1.35% | 100 nM 1.93% | 833.33 nM 0.76% | 10000 nM 0.7%

CC(C)C[C@H](NC(=O)CNC(=O)c1cc(Cl)ccc1Cl)B1OC(=O)C(CC(=O)O)(CC(=O)O)O1
active: 100 nM 21.2% | 833.33 nM 34.2% | 10000 nM 18.7%
inactive: 1 nM -0.89% | 8.33 nM 1.36%

CN1CCN(C(=O)c2nc3ccc(Cl)cc3[nH]2)CC1
inactive: 1 nM -2% | 8.33 nM 1.3% | 100 nM 0.78% | 833.33 nM 1.23% | 10000 nM 1.76%

Cc1ccccc1C(=O)Nc1ccc(C(=O)N2CCCC(O)c3cc(Cl)ccc32)c(C)c1 (stereo not given) [tolvaptan]
inactive: 1 nM 1.52% | 8.33 nM 1.94% | 100 nM 0.74% | 833.33 nM -1.55% | 10000 nM 1.54%

NC(=O)c1nc(F)cnc1O [Favipiravir]
inactive: 1 nM -0.26% | 8.33 nM 1.4% | 100 nM -0.55% | 833.33 nM 1.38% | 10000 nM -0.22%

Cc1nc(=O)c2cc(CN(C)c3ccc(C(=O)N[C@@H](CCC(=O)O)C(=O)O)s3)ccc2[nH]1 [raltitrexed]
inactive: 1 nM -0.77% | 8.33 nM 5.47% | 100 nM 1.2% | 833.33 nM -4.47% | 10000 nM -1.82%
